# Values joined by “and” are separate entries in the source; they are usually repeats but may differ in a detail not shown here. Equal values may be shown once. Records with an inconclusive call do not appear. Where a call stands in place of a potency, no number is given. More than one record can exist for a structure, and the calls need not agree. Active and inactive are the calls of the source. Unless noted, the call rests on the fitted dose curve; in most records, active means well fitted curve in the direction sought with a large enough effect in the repeat runs; inconclusive means weak or mixed curves; inactive means no such curve, though single readings can be large; an effect the other way counts as inactive or inconclusive.
# Experiments:
# [1] = qHTS assay to identify small molecule antagonists of the glucocorticoid receptor (GR) signaling pathway - cell viability counter screen (AID 720693); further: nearly all actives have a fitted effect of over 55% in size
# [2] = qHTS assay for identifying genotoxic compounds that show differential cytotoxicity against isogenic chicken DT40 cell lines with known DNA damage response pathways - wild type cell line (AID 743012); further: nearly all actives have a fitted effect of over 60% in size; further: potency means the concentration at half of the fitted maximal effect
# Procedure, shortened: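 First, wild type DT40 cells were plated at 300 per well and equilibrated about 0.5 h at 37 C/5% CO2. Next, compounds in DMSO were added and exposure lasted 40 h. Finally, CellTiter-Glo was added for 30 min at room temperature and luminescence recorded.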
# [3] = qHTS assay for identifying genotoxic compounds that show differential cytotoxicity against isogenic chicken DT40 cell lines with known DNA damage response pathways - Rev3 mutant cell line (AID 743014); further: nearly all actives have a fitted effect of over 55% in size; further: potency means the concentration at half of the fitted maximal effect
# [4] = qHTS assay for identifying genotoxic compounds that show differential cytotoxicity against isogenic chicken DT40 cell lines with known DNA damage response pathways - Rad54/Ku70 mutant cell line (AID 743015); further: nearly all actives have a fitted effect of over 60% in size; further: potency means the concentration at half of the fitted maximal effect
# [5] = qHTS assay to identify small molecule antagonists of the androgen receptor (AR) signaling pathway - cell viability counter screen (AID 743033; further: nearly all actives have a fitted effect of over 45% in size)
# [6] = qHTS assay to identify small molecule antagonists of the androgen receptor (AR) signaling pathway using the MDA cell line - cell viability counter screen (AID 743041; further: nearly all actives have a fitted effect of over 45% in size)
# Procedure, shortened: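 R1881-driven MDA-kb2 AR-luc cells, 3,000/well, were dosed with library compounds for 16 h; cell health came from CellTiter-Fluor fluorescence in the reporter wells.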
# [7] = qHTS assay to identify small molecule antagonists of the thyroid receptor (TR) signaling pathway - cell viability counter screen (AID 743064); further: nearly all actives have a fitted effect of over 50% in size
# Procedure, shortened: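 In-well cytotoxicity read by CellTiter-Fluor (30 min, 37 C) following 23.5 h exposure of GH3 cells bearing a TRE-luciferase sensor. Compounds were added alongside 1 nM (final) T3 to drive TR transactivation.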
# [8] = qHTS assay to identify small molecule antagonists of the thyroid receptor (TR) signaling pathway (AID 743065); further: series mostly up to about 70 µM; nearly all actives have a fitted effect of over 55% in size
# Procedure, shortened: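 Antagonism measured as loss of luciferase signal in GH3 cells stably carrying a TRE-luciferase reporter, co-treated with compound and T3 (1 nM final) for 23.5 h at 37 C. Viability was read in the same well by CellTiter-Fluor.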
# [9] = tested on: thyroid hormone receptor (rat, GH3 cells); assay: qHTS assay to identify small molecule agonists of the thyroid receptor (TR) signaling pathway (AID 743066; calls by dose curve)
# [10] = target: Estrogen receptor (Homo sapiens) (UniProt P03372); assay: qHTS assay to identify small molecule antagonists of the estrogen receptor alpha (ER-alpha) signaling pathway (AID 743069; active means well fitted curve in the direction sought with a large enough effect in the signal ratio in the repeat runs, not every such curve was filed as active; the % refers to the signal ratio)
# Estrogen receptor (Homo sapiens), sequence (P03372 whole entry, looked up): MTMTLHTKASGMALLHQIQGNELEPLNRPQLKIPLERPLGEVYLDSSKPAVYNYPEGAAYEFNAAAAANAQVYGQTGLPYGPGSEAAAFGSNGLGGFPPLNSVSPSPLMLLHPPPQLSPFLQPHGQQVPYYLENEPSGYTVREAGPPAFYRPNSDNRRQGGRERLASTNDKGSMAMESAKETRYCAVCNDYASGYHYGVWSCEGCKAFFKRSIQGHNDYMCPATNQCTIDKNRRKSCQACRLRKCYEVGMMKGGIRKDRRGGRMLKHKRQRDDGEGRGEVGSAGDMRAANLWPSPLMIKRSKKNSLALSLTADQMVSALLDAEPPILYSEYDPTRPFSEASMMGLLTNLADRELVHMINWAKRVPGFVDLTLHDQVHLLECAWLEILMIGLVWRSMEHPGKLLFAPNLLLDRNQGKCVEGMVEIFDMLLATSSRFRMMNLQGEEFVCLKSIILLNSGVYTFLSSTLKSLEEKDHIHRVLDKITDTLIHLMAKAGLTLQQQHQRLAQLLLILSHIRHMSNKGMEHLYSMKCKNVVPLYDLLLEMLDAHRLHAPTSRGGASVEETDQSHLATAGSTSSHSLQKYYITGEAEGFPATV
# Procedure, shortened: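 Compound effects are measured against 17beta-estradiol stimulation in HEK293 cells with a UAS-controlled beta-lactamase reporter for ER-alpha. Exposure lasts 18 hr at 37C; LiveBLAzer B/G FRET substrate follows for 2 hr at room temperature.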
# [11] = qHTS assay to identify small molecule antagonists of the estrogen receptor alpha (ER-alpha) signaling pathway - cell viability counter screen (AID 743074; calls by dose curve;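 further: HEK293 cells carrying ER-alpha-UAS-bla reporter stimulated with 17beta-estradiol; nearly all actives have a fitted effect of over 45% in size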)
# [12] = target: Estrogen receptor (Homo sapiens) (UniProt P03372); assay: qHTS assay to identify small molecule agonists of the estrogen receptor alpha (ER-alpha) signaling pathway (AID 743075; calls by dose curve)
# [13] = target: Estrogen receptor (Homo sapiens) (UniProt P03372); assay: qHTS assay to identify small molecule agonists of the estrogen receptor alpha (ER-alpha) signaling pathway using the BG1 cell line (AID 743079); further: nearly all actives have a fitted effect of over 20% in size; further: potency means the concentration at half of the fitted maximal effect
# [14] = qHTS assay to identify small molecule antagonists of the estrogen receptor alpha (ER-alpha) signaling pathway using the BG1 cell line (AID 743080; calls by dose curve;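 further: BG1 cells stimulated with 17beta-estradiol alongside compound; series mostly up to about 70 µM; nearly all actives have a fitted effect of over 25% in size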)
# Procedure, shortened: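 BG1Luc4E2, endogenous ER-alpha, 4xERE-luc; 5 d charcoal-stripped FBS, phenol red free; 24 h plating; cpd + 17beta-estradiol 21.5 h, 37 C/5% CO2; CellTiter-Fluor viability 30 min, then ONE-Glo luciferase 30 min RT.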
# [15] = qHTS assay to identify small molecule antagonists of the estrogen receptor alpha (ER-alpha) signaling pathway using the BG1 cell line - cell viability counter screen (AID 743081);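 further: compound given together with 17beta-estradiol as the ER stimulus; series mostly up to about 70 µM; nearly all actives have a fitted effect of over 45% in size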
# Aromatase (Homo sapiens) = Aromatase (Homo sapiens) (UniProt P11511); assay: qHTS assay to identify aromatase inhibitors (AID 743083); further: nearly all actives have a fitted effect of over 55% in size; further: potency means the concentration at half of the fitted maximal effect
# Aromatase (Homo sapiens), sequence (P11511 whole entry, looked up): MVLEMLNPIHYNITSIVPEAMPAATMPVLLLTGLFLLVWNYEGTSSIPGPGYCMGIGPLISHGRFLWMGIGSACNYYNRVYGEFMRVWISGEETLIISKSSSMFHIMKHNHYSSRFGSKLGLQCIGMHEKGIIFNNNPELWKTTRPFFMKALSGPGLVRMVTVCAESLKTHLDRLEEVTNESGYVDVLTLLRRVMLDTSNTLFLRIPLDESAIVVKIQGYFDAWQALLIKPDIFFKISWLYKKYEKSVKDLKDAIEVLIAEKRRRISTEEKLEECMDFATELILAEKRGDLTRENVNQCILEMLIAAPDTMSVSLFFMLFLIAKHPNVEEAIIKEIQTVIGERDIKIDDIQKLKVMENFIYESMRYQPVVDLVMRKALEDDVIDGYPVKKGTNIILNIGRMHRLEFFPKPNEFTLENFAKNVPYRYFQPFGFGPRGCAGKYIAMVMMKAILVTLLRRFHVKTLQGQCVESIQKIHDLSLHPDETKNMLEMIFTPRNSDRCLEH
# [16] = target: Androgen receptor (Homo sapiens) (UniProt P10275); assay: qHTS assay to identify small molecule antagonists of the androgen receptor (AR) signaling pathway (AID 743035; active means well fitted inhibition curve with a large enough effect in the signal ratio in the repeat runs, not every such curve was filed as active; the % refers to the signal ratio)
# Androgen receptor (Homo sapiens), sequence (P10275 whole entry, looked up): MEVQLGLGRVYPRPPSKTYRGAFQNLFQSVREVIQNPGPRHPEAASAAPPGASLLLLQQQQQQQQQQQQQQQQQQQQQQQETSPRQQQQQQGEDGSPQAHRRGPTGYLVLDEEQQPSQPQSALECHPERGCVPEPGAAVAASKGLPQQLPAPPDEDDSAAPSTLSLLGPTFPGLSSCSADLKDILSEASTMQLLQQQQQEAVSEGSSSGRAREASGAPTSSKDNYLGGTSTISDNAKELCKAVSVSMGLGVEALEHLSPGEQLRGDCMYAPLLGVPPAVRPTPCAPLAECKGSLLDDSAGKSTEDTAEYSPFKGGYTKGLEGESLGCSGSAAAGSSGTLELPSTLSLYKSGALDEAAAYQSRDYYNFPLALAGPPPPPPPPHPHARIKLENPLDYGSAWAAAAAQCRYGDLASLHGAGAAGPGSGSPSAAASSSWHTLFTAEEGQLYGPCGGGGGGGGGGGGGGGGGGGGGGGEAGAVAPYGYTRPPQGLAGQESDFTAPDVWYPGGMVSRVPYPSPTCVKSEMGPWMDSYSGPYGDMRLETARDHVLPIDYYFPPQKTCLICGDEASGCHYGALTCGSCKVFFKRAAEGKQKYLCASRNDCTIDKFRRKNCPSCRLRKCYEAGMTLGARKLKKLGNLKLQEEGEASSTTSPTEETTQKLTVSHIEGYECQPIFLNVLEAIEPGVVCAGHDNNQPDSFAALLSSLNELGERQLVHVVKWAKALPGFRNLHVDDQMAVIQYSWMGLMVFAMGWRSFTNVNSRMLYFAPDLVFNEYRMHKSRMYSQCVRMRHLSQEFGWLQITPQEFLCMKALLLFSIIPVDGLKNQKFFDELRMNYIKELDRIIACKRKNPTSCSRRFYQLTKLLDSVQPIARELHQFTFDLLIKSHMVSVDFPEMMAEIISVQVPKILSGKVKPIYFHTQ
# Procedure, shortened: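 Beta-lactamase FRET read (2 h RT incubation with LiveBLAzer B/G) following 16 h of compound plus R1881 treatment of AR-UAS-bla HEK293 cells, which had been pre-incubated 4 h at 37C.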
# [17] = target: Androgen receptor (Homo sapiens) (UniProt P10275); assay: qHTS assay to identify small molecule agonists of the androgen receptor (AR) signaling pathway (AID 743036; active means well fitted activation curve with a large enough effect in the signal ratio in the repeat runs, with a control signal flat, not every such curve was filed as active; the % refers to the signal ratio)
# Procedure, shortened: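 Activation was read as beta-lactamase FRET signal from LiveBLAzer B/G substrate, added for 2 h at room temperature. Before that, GeneBLAzer AR-UAS-bla GripTite (HEK293) cells had 16 h compound exposure at 37C.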
# [18] = target: Androgen receptor (Homo sapiens) (UniProt P10275); assay: qHTS assay to identify small molecule agonists of the androgen receptor (AR) signaling pathway using the MDA cell line (AID 743040; further: nearly all actives have a fitted effect of over 20% in size)
# Procedure, shortened: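 After a 5 h incubation at 37C and 0% CO2, MDA-kb2 reporter cells were dosed with compounds in DMSO and kept 16 h under the same conditions. Luciferase activity was then read as luminescence with ONE-Glo.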
# [19] = target: Androgen receptor (Homo sapiens) (UniProt P10275); assay: qHTS assay to identify small molecule antagonists of the androgen receptor (AR) signaling pathway using the MDA cell line (AID 743042; further: nearly all actives have a fitted effect of over 55% in size)
# Procedure, shortened: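 Antagonist mode: compounds plus R1881 agonist added to MDA-kb2 AR-luc cells, incubated 16 h at 37C. Luciferase reporter luminescence quantified, with multiplexed CellTiter-Fluor readout for cell viability.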
SMILES,Potency [1],Potency [2],Potency [3],Potency [4],Potency [5],Potency [6],Potency [7],Potency [8],Potency [9],Potency [10],Potency [11],Potency [12],Potency [13],Potency [14],Potency [15],Potency (Aromatase (Homo sapiens)),Potency [16],outcome [17],Potency [18],Potency [19]
CC(CCC(=O)O)(c1ccc(O)cc1)c1ccc(O)cc1,inactive,inactive,inactive,inactive,inactive,inactive,inactive,inactive,inactive,inactive,inactive,inactive,61.1 µM (active),inactive,inactive,inactive,–,–,–,–
O=C(/C=C/c1ccccc1)OCc1ccccc1,inactive,inactive and 54.5 µM (active),inactive and 38.6 µM (active),inactive and 43.3 µM (active),inactive,inactive,inactive,inactive,inactive,inactive,inactive,inactive,29.8 µM (active),inactive,inactive,inactive,–,–,–,–
c1ccncc1,inactive,inactive,inactive,inactive,inactive,inactive,inactive,inactive,inactive,inactive,inactive,inactive,inactive,inactive,inactive,inactive,–,–,–,–
OCCO,inactive,inactive,inactive,inactive,inactive,inactive,inactive,inactive,inactive,inactive,inactive,inactive,inactive,inactive,inactive,inactive,inactive,inactive,inactive,inactive
CCCCC(CC)COC(=O)c1ccc(N(C)C)cc1 (centres undefined),inactive,inactive,inactive and 54.5 µM (active),inactive and 43.3 µM (active),inactive,inactive,inactive,inactive,inactive,inactive,inactive,inactive,inactive,inactive,inactive,inactive,–,–,–,–
CN1C(C(=O)Nc2ccccn2)=C(O)c2ccccc2S1(=O)=O,inactive,inactive,inactive,inactive,inactive,inactive,inactive,inactive,inactive,inactive,inactive,inactive,inactive,inactive,inactive,inactive,–,–,–,–
CC1=CCC(C(C)(C)O)CC1 (centres undefined),inactive,inactive,inactive,inactive,inactive,inactive,inactive,inactive,inactive,inactive,inactive,inactive,inactive,inactive,inactive,inactive,inactive,inactive,inactive,inactive
CCCCOCCOCCO,inactive,inactive,inactive,inactive,inactive,inactive,inactive,inactive,inactive,inactive,inactive,inactive,inactive,inactive,inactive,inactive and 61.1 µM (active),–,–,–,–
Nc1ccc(Cl)cc1Cl,inactive,inactive,inactive,inactive,inactive,inactive,inactive,inactive,inactive,inactive,inactive,inactive,inactive,inactive,inactive,inactive,–,–,–,–
CC(=O)C1(C)CC2=C(CCCC2(C)C)CC1C (centres undefined),inactive,inactive,inactive,inactive and 54.5 µM (active),inactive,inactive,inactive,inactive,inactive,–,inactive,–,–,–,inactive,inactive,inactive,inactive,inactive,inactive
COC(C)COC(C)COC(C)CO (centres undefined),inactive,inactive,inactive,inactive,inactive,inactive,inactive,inactive,inactive,inactive,inactive,inactive,inactive,inactive,inactive,inactive,inactive,inactive,inactive,inactive
O=S(=O)(O)c1ccc(O)cc1,inactive,inactive,inactive,inactive,inactive,inactive,inactive,inactive,inactive,inactive,inactive,inactive,inactive,inactive,inactive,inactive,–,–,–,–
Cc1cccc([N+](=O)[O-])c1C,inactive,inactive,inactive,inactive,inactive,inactive,inactive,inactive,inactive,inactive,inactive,inactive,inactive,inactive,inactive,inactive,inactive,inactive,inactive,inactive

# Source: PubChem BioAssay (Tox21)
